Results published in PubChem BioAssay AID933 (National Center for Advancing Translational Sciences (NCATS), 2007).
Results filed as inconclusive are left out. Unmarked numbers belong to inactive results. Activity calls are given as the source filed them. The call rests on the fitted dose curve; in most records, active means well fitted activation curve with a large enough effect in the signal ratio, with a control signal flat; inconclusive means small, poorly fitted or top-dose-only effect, or a change in a side signal; inactive means flat fitted curve, though single readings scatter; the % refers to the signal ratio.

target: Thyrotropin receptor (Homo sapiens) (UniProt P16473); assay: Secondary Concentration-Response Assay for Agonists of the Thyroid Stimulating Hormone Receptor: HTRF Activity Detection; conditions: HEK293-TSHR cells, cAMP HTRF ratio, 30 min; series mostly up to 91.7 µM;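 further: HEK 293 cells stably expressing human TSHR with RO 20-1724 phosphodiesterase inhibitor; % of control where 0% means no effect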
Source text: NIH Chemical Genomics Center [NCGC]
NIH Molecular Libraries Screening Centers Network [MLSCN]
PI Name: Dr. Marvin Gershengorn, NIH
Confirmation of Thyroid Stimulating Hormone Receptor Agonists
TSH is an alpha/beta heterodimeric glycoprotein hormone secreted from the anterior pituitary gland which belongs to the glycoprotein hormone family. The actions of TSH are mediated by a seven-transmembrane receptor, which upon TSH binding couples preferentially to the G-alpha (s) protein (Gs), resulting in activation of adenylate cyclase and increase in cyclic adenosine 3', 5' monophosphate (cAMP). The TSH receptor (THSR) is mainly expressed in thyroid follicular cells and regulates their growth and function. Recombinant TSH is used to activate TSHR in patients with thyroid cancer receiving thyroid hormone suppression therapy and to screen for residual tumor after surgery, but it is expensive and must be administered intramuscularly. An orally active small molecule TSHR agonist would serve as an invaluable research tool for studying TSHR pharmacology and physiology, and would have multiple advantages in therapeutic settings. However, no selective small molecule agonist of the TSH receptor exists, and no small molecule screen for TSHR agonists has ever been reported.
A confirmatory assay of putative TSHR agonists was conducted on a different TSHR transfected HEK 293 cell line, using an orthogonal detection technology to measure cAMP stimulation: antibody-based Homogeneous Time Resolved Fluorescence (HTRF).
NCGC Assay Protocol Summary:
Homogeneous Time Resolved Fluorescence (HTRF) cAMP Assay. HEK 293 cells stably transfected with a vector containing the TSHR and maintained under hygromycin selection were obtained from the laboratory of Dr. Marvin Gershengorn. […] Plates were measured using the Envision plate reader (PerkinElmer, Boston, MA) with excitation at 330 nm and emissions of 615 nm and 660 nm.
Keywords: Thyroid-stimulating hormone TSH, TSHR, TSHR agonist, quantitative high throughput screening, qHTS, HTS, probe identification, CNG, cAMP, cyclic nucleotide gated ion channel PubChem

Thyrotropin receptor (Homo sapiens), sequence (P16473 whole entry, looked up): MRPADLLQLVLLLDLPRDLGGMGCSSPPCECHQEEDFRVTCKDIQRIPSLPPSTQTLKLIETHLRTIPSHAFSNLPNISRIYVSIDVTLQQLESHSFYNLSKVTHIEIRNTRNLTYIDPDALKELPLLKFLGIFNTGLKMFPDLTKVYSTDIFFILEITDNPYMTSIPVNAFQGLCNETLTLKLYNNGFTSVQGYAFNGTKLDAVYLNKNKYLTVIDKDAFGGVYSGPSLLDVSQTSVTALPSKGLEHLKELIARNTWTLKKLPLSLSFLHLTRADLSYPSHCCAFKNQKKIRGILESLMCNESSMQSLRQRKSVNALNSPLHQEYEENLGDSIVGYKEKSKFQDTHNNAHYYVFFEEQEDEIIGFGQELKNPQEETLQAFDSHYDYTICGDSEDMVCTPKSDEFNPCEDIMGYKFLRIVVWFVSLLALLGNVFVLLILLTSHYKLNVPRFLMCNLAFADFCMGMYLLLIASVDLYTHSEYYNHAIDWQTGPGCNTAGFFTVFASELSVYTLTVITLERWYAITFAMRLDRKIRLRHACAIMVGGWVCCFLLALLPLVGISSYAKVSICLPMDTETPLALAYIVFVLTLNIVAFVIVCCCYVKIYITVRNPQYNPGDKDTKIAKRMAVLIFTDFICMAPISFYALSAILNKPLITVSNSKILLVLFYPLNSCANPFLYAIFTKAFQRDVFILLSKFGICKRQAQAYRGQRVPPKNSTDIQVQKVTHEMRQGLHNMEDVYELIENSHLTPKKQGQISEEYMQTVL

SMILES | outcome | activation
CCOC(=O)C1=C(N)Oc2c(c(=O)oc3ccccc23)C12C(=O)N(C)c1ccccc12 (stereo not drawn) | inactive | –
C=CCN1C(=O)C2(C(C(=O)OC)=C(N)Oc3c2c(=O)oc2ccccc32)c2ccccc21 (stereo not drawn) | inactive | –
O=c1[nH]c(=O)n(Cc2ccco2)c(O)c1C=NC1CC1 | – | -0.432% [at 0.00035 µM]
